Data reported in article PMC5540273 (PLoS ONE, 2017).

Columns and labels:
Settings in all cases: concentration: 1 μM, replicates: in singlicate; n = 1
[1] = test system: T1, MEK5
T1 construct: gene MAP2K5

[2] = test system: T2, MEK6
T2 construct: gene MAP2K6

[3] = test system: MELK
[4] = test system: MERTK
[5] = test system: MET
[6] = test system: T3, MINK
T3 construct: gene MINK1

[7] = test system: MKK7
[8] = test system: MKNK1
[9] = test system: MKNK2
[10] = test system: T4, MLCK
T4 construct: gene MYLK3

[11] = test system: T5, MLK1
T5 construct: gene MAP3K9

[12] = test system: MLK2
[13] = test system: MLK3
[14] = test system: MRCKA
[15] = test system: T6, MRCKB
T6 construct: gene CDC42BPB

[16] = test system: MST1R
[17] = test system: T7, MST1
T7 construct: gene STK4

[18] = test system: T8, MST2
T8 construct: gene STK3

[19] = test system: T9, MST3
T9 construct: gene STK24

[20] = test system: MST4
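Note: KINOMEscan kinase panel screen.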

Structure (SMILES)	%Inh [1]	%Inh [2]	%Inh [3]	%Inh [4]	%Inh [5]	%Inh [6]	%Inh [7]	%Inh [8]	%Inh [9]	%Inh [10]	%Inh [11]	%Inh [12]	%Inh [13]	%Inh [14]	%Inh [15]	%Inh [16]	%Inh [17]	%Inh [18]	%Inh [19]	%Inh [20]
O=C(Nc1n[nH]c2cc(-c3cccs3)ccc12)C1CC1 [SB-731284]	33%	0%	0%	0%	0%	67%	0%	31%	28%	71%	0%	27%	0%	0%	0%	0%	10%	0%	7%	39%
Cc1ccc(O)cc1Nc1ccnc2ccc(C(C)(C)C)cc12 [GW856805]	86%	25%	8%	46%	0%	10%	40%	0%	30%	4%	11%	19%	19%	0%	0%	0%	0%	28%	12%	36%
COc1cccc(CC(=O)N2CCc3cc(-c4cn(C)c5ncnc(N)c45)ccc32)c1 [GSK2608899]	99.7%	0%	13%	75%	75%	19%	0%	9%	14%	10%	32%	41%	20%	2%	0%	45%	98.8%	100%	31%	27%
Cn1cc(-c2cnc(N)c3c(-c4ccc5c(c4)CCN5C(=O)Cc4ccccc4)csc23)cn1 [GSK2593074]	99.8%	7%	0%	90%	79%	16%	0%	0%	0%	0%	14%	25%	14%	10%	10%	12%	97.8%	100%	7%	33%
CN(c1ccc(F)c(NC(=O)c2cccc(OC(C)(C)C#N)c2Cl)c1)c1ccc2nc(NC(=O)C3CC3)sc2n1	99.8%	0%	0%	30%	24%	54%	39%	0%	22%	0%	0%	4%	0%	0%	0%	5%	0%	0%	0%	0%
CN1CCN(Cc2ccc(NC(=O)Nc3ccc(N(C)c4ccnc(Nc5ccc(CS(C)(=O)=O)cc5)n4)cc3)cc2)CC1.Cl [GW827654]	99.1%	0%	32%	72%	67%	95.6%	0%	96.7%	100%	26%	14%	24%	0%	15%	30%	92.7%	61%	99%	68%	83%
COC(=O)Nc1nc2cc(Oc3ccc(NC(=O)Nc4cccc(SC)c4)cc3)ccc2[nH]1.Cl [GW697999]	55%	0%	0%	89%	21%	23%	0%	32%	65%	0%	0%	0%	0%	14%	0%	29%	4%	0%	0%	0%
CCOc1nccc(-c2c(-c3ccc(F)cc3)ncn2C2CCNCC2)n1 [SB-249175]	26%	18%	0%	18%	0%	49%	7%	57%	46%	2%	3%	14%	15%	0%	26%	0%	0%	0%	13%	11%
Cc1cc(-c2ccnc(Nc3cccc(C#N)c3)n2)cc(C)c1O [GSK1440913]	23%	35%	0%	42%	38%	52%	36%	2%	2%	77%	66%	0%	36%	5%	0%	0%	0%	9%	6%	9%
CC(C)c1nc(-c2ccc(F)c(NS(=O)(=O)c3c(F)cccc3F)c2)c(-c2ccnc(Nc3ccc(N4CCOCC4)nc3)n2)s1 [GSK1804250]	100%	22%	45%	54%	70%	26%	15%	21%	11%	0%	52%	8%	52%	4%	0%	46%	17%	3%	23%	23%
Nc1ncc(-c2ccc3nccc(-c4ccncc4)c3c2)cc1S(=O)(=O)N1CCCCC1 [GSK1693850]	50%	12%	36%	35%	0%	31%	0%	2%	6%	0%	0%	0%	7%	12%	0%	35%	8%	25%	29%	0%
COc1ccc(C2=C(Nc3cccc(O)c3)C(=O)NC2=O)cc1 [SB-390766]	17%	0%	99.4%	28%	0%	0%	73%	93.5%	17%	2%	0%	0%	0%	0%	2%	100%	7%	100%	0%	0%
Cl.Cl.NC(CNC(=O)c1cc(Br)c(-c2ccnc3[nH]ccc23)s1)c1ccccc1 (stereo not shown) [GSK1322949]	59%	0%	74%	58%	22%	69%	0%	68%	99.9%	70%	0%	0%	0%	29%	93.7%	5%	0%	26%	5%	3%
Cl.N#CCc1ccc(Nc2nccc(Nc3ccc(Oc4ccccc4)cc3)n2)cc1 [GW639905]	99.9%	0%	0%	0%	0%	0%	0%	0%	33%	0%	0%	0%	0%	6%	0%	2%	20%	0%	0%	0%
COc1cccc2c(-c3ccncc3)c(-c3ccc(F)cc3)nn12 [GW468513]	33%	0%	0%	0%	84%	78%	0%	22%	0%	6%	0%	1%	4%	60%	67%	15%	31%	0%	0%	0%
Cl.Cl.NCC(NC(=O)c1cc(-c2cccnc2)c(-c2ccnc3[nH]ccc23)s1)c1ccccc1 (stereo not shown) [GSK1323434]	59%	0%	20%	13%	0%	80%	0%	0%	56%	51%	0%	0%	48%	39%	35%	84%	0%	8%	0%	15%
Cc1ccc(O)cc1Nc1ccnc2cc(-c3ccc(CN4CCCCC4)o3)ccc12 [GW557777]	97.9%	15%	0%	13%	0%	38%	0%	0%	0%	0%	2%	0%	2%	0%	0%	5%	0%	0%	17%	0%
COc1cc(Nc2nccc(N3CCC(NS(=O)(=O)c4ccc(NC(C)=O)cc4)CC3)n2)cc(OC)c1OC [GSK1379825]	88%	24%	19%	38%	0%	0%	15%	0%	83%	0%	52%	0%	51%	92.3%	80%	13%	0%	19%	0%	0%
Cc1ccccc1CC(=O)N1CCc2cc(-c3cn(C)c4ncnc(N)c34)ccc21 [GSK2603346]	99.9%	73%	7%	46%	70%	0%	0%	7%	55%	6%	7%	0%	18%	0%	0%	46%	97%	0%	46%	54%
Nc1ncc(-c2cn[nH]c2)c2scc(-c3ccc4c(c3)CCN4C(=O)Cc3ccccc3)c12 [GSK2593067]	99.9%	0%	32%	73%	77%	33%	34%	0%	11%	6%	16%	0%	32%	0%	0%	27%	99.4%	14%	0%	20%
